Measured values from PubChem BioAssay (EPA / NIEHS).
Results filed as inconclusive are left out. Activity calls are given as the source filed them. Rule for the calls, unless noted: active = hit-call score of the fitted dose curve at least 0.9, where 1 is the maximum; inconclusive = response in the unintended direction; inactive = score below 0.9.

How the values were obtained:
[1] = CCTE_Padilla_ZF_144hpf_TERATOSCORE: (Legacy) CCTE's 144 Hour Post-fertilization zebrafish Assay Teratoscore, Padilla Lab (AID 2283679; active = hit-call score of the fitted dose curve at least 0.9, where 1 is the maximum; inactive = score below 0.9;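 for AC50: zebrafish embryos with chorions exposed by immersion from 6-8 hpf to 5 dpf with daily renewal; teratogenicity score from eye scoring of death hatching and malformations at 144 hpf; higher score means more developmental defects relative to DMSO baseline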)
Method in brief: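 Larvae scored by eye at 144 hpf for death, hatching and malformations after a day in clean Hanks'. Before that, daily-renewed exposure at 80 uM (0.4% DMSO, 26C) from roughly 6-8 hpf through 5 dpf, 4 embryos per chemical.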

[2] = read-out: xenobiotic metabolism (CYP1A2), CYP1A2 (gene 1544); test: CLD_CYP1A2_24hr: CellzDirect (CLD) Gene Expression Assay for xenobiotic metabolism (CYP1A2) at 24 hours (AID 2283683)
Method in brief: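 CYP1A2 mRNA induction measured by quantitative nuclease protection (chemiluminescent) in human primary hepatocytes 24 h after multi-concentration chemical dosing with daily fresh solutions. DMSO (0.2%) baseline; positive-direction fitting; morphology-based cytotoxicity noted.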

[3] = read-out: Cytochrome P450 2B6 (Homo sapiens) (UniProt P20813); test: CLD_CYP2B6_24hr: CellzDirect (CLD) Gene Expression Assay for xenobiotic metabolism (CYP2B6) at 24 hours (AID 2283686)
Method in brief: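 qNPA chemiluminescent measurement of mRNA at 24 hours in human primary hepatocyte cultures from two donor preparations, with daily fresh dosing and 0.2% DMSO vehicle as baseline. Morphology-based cytotoxicity flagged yes/no.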

[4] = read-out: Cytochrome P450 2C19 (Homo sapiens) (UniProt P33261); test: CLD_CYP2C19_24hr: CellzDirect (CLD) Gene Expression Assay for xenobiotic metabolism (CYP2C19) at 24 hours (AID 2283687);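 note: activity means mRNA induction above DMSO vehicle baseline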
Method in brief: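 CYP2C19 mRNA was quantified by qNPA chemiluminescence after 24 h of daily dosing of cultured human primary hepatocytes from two donors; vehicle was 0.2% DMSO, and increases over DMSO baseline were fitted.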

[5] = read-out: ABC Transporter (ABCB1), ABCB1 (gene 5243); test: CLD_ABCB1_24hr: CellzDirect (CLD) Gene Expression Assay for ABC Transporter (ABCB1) at 24 hours (AID 2283684);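 for AC50: potency for increase in ABCB1 mRNA relative to DMSO vehicle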
Method in brief: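 ABCB1 mRNA induction versus 0.2% DMSO vehicle was read by qNPA chemiluminescence at 24 h. Cultured human hepatocytes from two donor preparations received daily fresh dosing, and phase-contrast cytotoxicity calls were annotated alongside the data.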

[6] = read-out: Broad substrate specificity ATP-binding cassette transporter ABCG2 (Homo sapiens) (UniProt Q9UNQ0); test: CLD_ABCG2_24hr: CellzDirect (CLD) Gene Expression Assay for ABC Transporter (ABCG2) at 24 hours (AID 2283685);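 for AC50: AC50 is for induction meaning signal gain over DMSO vehicle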
Method in brief: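 ABCG2 mRNA induction, read as gain of chemiluminescent signal over 0.2% DMSO, was measured by quantitative nuclease protection at 24 h. Cultured human liver hepatocytes were given fresh dosing solutions of test chemicals at several concentrations each day.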

[7] = read-out: Glyceraldehyde-3-phosphate dehydrogenase (Homo sapiens) (UniProt P04406); test: CLD_GAPDH_6hr: CellzDirect (CLD) Gene Expression Assay for Baseline Control (Glyceraldehyde 3-phosphate dehydrogenase) at 6 hours (AID 2283681);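 note: active means increased signal relative to DMSO vehicle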
Method in brief: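 GAPDH baseline-control readout from qNPA (S1 nuclease digestion, probe hybridization, chemiluminescence) in lysates of cultured human hepatocytes harvested 6 h post-dosing. Chemicals tested at multiple concentrations versus 0.2% DMSO vehicle; microscopy-based cytotoxicity flagged yes/no.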

[8] = read-out: HMG-CoA synthase (HMGCS2), HMGCS2 (gene 3158); test: CLD_HMGCS2_6hr: CellzDirect (CLD) Gene Expression Assay for HMG-CoA synthase (HMGCS2) at 6 hours (AID 2283682);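 note: actives raise HMGCS2 transcript above the 0.2% DMSO vehicle baseline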
Method in brief: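 HMGCS2 transcript induction read by quantitative nuclease protection with chemiluminescence, 6 h after dosing of primary human hepatocytes. Baseline was 0.2% DMSO vehicle; phase-contrast morphology gave a yes/no cytotoxicity annotation.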

[9] = read-out: Cytochrome P450 3A4 (Homo sapiens) (UniProt P08684); test: CLD_CYP3A4_24hr: CellzDirect (CLD) Gene Expression Assay for xenobiotic metabolism (CYP3A4) at 24 hours (AID 2283689)
Method in brief: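 CYP3A4 mRNA induction read by quantitative nuclease protection (chemiluminescence) 24 hr after dosing. Cultured human hepatocytes (two donor preparations) treated daily, vehicle 0.2% DMSO; phase-contrast morphology annotates cytotoxicity.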

[10] = read-out: Cytochrome P450 3A4 (Homo sapiens) (UniProt P08684); test: CLD_CYP3A4_6hr: CellzDirect (CLD) Gene Expression Assay for xenobiotic metabolism (CYP3A4) at 6 hours (AID 2283680)
Method in brief: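 CYP3A4 mRNA induction, 6 h after dosing of cultured primary human hepatocytes from two donors, read by quantitative nuclease protection (qNPA, chemiluminescence). Vehicle 0.2% DMSO as baseline; morphology-based cytotoxicity annotated yes/no.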

Measured: AC50

Chain of Cytochrome P450 2C19 (Homo sapiens) (P33261 whole entry, looked up): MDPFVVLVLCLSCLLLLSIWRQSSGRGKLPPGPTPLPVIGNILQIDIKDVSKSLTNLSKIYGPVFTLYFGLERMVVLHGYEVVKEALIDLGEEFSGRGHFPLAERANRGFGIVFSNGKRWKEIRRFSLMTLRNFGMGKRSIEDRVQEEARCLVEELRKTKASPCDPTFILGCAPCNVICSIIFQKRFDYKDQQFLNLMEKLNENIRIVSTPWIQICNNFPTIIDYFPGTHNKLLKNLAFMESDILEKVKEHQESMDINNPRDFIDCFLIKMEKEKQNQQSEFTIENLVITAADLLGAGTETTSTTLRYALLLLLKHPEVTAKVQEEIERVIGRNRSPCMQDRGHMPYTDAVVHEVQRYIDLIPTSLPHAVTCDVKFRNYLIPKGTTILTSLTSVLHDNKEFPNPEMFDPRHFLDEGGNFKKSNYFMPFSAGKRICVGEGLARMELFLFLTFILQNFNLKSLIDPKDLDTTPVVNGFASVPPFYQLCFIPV
Chain of Cytochrome P450 3A4 (Homo sapiens) (P08684 whole entry, looked up): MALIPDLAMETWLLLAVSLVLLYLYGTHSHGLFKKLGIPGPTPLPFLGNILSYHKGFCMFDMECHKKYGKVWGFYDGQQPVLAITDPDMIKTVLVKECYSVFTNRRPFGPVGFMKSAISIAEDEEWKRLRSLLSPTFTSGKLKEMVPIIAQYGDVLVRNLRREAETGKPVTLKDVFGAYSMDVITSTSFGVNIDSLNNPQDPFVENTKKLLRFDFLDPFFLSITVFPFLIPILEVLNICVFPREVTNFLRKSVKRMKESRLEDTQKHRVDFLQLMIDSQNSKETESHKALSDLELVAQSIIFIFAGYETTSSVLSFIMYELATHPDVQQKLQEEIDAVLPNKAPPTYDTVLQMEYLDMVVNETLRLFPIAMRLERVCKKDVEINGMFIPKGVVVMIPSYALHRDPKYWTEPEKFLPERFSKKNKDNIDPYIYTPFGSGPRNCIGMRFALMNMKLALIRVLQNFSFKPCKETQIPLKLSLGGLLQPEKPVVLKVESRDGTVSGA
Chain of Broad substrate specificity ATP-binding cassette transporter ABCG2 (Homo sapiens) (Q9UNQ0 whole entry, looked up): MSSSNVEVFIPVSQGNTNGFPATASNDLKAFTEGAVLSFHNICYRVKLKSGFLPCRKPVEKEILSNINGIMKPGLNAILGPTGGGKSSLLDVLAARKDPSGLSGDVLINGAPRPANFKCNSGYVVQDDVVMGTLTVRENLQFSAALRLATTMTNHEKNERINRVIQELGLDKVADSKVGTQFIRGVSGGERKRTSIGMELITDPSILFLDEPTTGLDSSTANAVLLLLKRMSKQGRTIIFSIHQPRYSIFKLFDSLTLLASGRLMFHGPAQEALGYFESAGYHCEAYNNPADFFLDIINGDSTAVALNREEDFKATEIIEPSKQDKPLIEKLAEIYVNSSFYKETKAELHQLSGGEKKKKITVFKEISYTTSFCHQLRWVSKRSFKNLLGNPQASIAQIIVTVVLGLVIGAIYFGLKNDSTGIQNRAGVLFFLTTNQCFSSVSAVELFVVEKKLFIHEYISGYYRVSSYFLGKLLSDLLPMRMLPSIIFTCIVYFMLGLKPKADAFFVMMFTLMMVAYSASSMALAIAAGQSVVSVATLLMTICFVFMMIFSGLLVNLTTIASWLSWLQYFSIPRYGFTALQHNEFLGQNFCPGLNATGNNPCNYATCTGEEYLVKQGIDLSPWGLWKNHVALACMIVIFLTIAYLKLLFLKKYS
Chain of Glyceraldehyde-3-phosphate dehydrogenase (Homo sapiens) (P04406 whole entry, looked up): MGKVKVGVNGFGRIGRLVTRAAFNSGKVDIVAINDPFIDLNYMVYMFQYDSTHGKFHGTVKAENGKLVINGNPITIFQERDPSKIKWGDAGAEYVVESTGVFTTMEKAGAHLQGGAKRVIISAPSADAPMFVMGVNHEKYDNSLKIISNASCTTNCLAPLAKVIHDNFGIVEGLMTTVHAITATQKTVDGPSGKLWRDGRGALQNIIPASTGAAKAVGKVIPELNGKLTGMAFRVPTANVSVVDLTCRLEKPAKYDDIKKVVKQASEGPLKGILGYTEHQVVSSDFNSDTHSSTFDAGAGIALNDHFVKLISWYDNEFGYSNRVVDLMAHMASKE

CCOP(=O)(NC(C)C)Oc1ccc(SC)c(C)c1 (configuration not stated)
active: [1] 50.3 µM | [2] 6.73 µM | [3] 6.17 µM
inactive: [4]

COP(=O)(OC)SCn1c(=O)oc2cc(Cl)cnc21
active: [1] 51.1 µM
inactive: [2] | [5] | [6]

CCOP(=S)(OCC)OC(Cl)C(Cl)(Cl)Cl (configuration not stated)
active: [1] 4.82 µM | [2] 15.5 µM
inactive: [7] | [8] | [5] | [6]

CCc1cnc(C2=NC(C)(C(C)C)C(=O)N2)c(C(=O)O)c1 (configuration not stated)
inactive: [1] | [7] | [8] | [2] | [5] | [4]

FC(F)C(F)(F)OCC(Cn1cncn1)c1ccc(Cl)cc1Cl (configuration not stated)
active: [1] 57.8 µM | [2] 1.46 µM | [3] 0.275 µM | [9] 0.949 µM
inactive: [5] | [6]

C[Si](Cn1cncn1)(c1ccc(F)cc1)c1ccc(F)cc1
active: [1] 9.34 µM | [2] 1.89 µM | [5] 4.51 µM
inactive: [7] | [8] | [6]

CC(=NC#N)N(C)Cc1ccc(Cl)nc1
inactive: [1] | [7] | [5] | [6] | [4]

Nc1nc(N)nc(NC2CC2)n1
inactive: [1] | [7] | [8] | [2] | [5] | [6] | [9]

O=[N+]([O-])c1cc(C(F)(F)F)c(Cl)c([N+](=O)[O-])c1Nc1ncc(C(F)(F)F)cc1Cl
inactive: [10] | [7] | [8] | [9]
active: [1] 0.994 µM | [2] 0.508 µM

C#CCC1=C(C)C(OC(=O)C2C(C=C(C)C)C2(C)C)CC1=O (configuration not stated)
active: [1] 2.76 µM | [2] 20 µM | [9] 4.64 µM
inactive: [7] | [8] | [5] | [6]

CN(C)[C@@H]1C(=O)C(C(N)=O)=C(O)[C@@]2(O)C(=O)C3=C(O)c4c(O)cccc4[C@@](C)(O)[C@H]3[C@H](O)[C@@H]12
inactive: [1] | [8] | [2]

CCCOCC(=Nc1ccc(Cl)cc1C(F)(F)F)n1ccnc1
active: [1] 2.07 µM | [2] 1.89 µM | [5] 32 µM | [6] 20 µM
inactive: [7] | [8] | [3]

CN(C)C(=O)Nc1cccc(C(F)(F)F)c1
active: [2] 3.66 µM | [3] 4.64 µM
inactive: [1] | [8] | [5] | [6]

CCOP(=S)(OCC)Oc1ccc2c(C)c(Cl)c(=O)oc2c1
active: [1] 27.3 µM | [8] 0.00508 µM | [2] 0.527 µM
inactive: [5]
